In all, about 52,000 compounds went through this assay and about 4,300 (8.3%) were called active. This excerpt belongs to a sample that is enriched for actives. A number with no mark means an inactive call. Cut-off read from the data, not from the text of the source: active = survival mostly below about 52% (no sharp cut-off); inactive = mostly above about 56%.
system: DeltatarO mutant; assay: growth inhibition of S. aureus wild type versus tarO mutant, primary screen, teichoic acid synthesis inhibitors, RN4220, OD600 (AID 463173); conditions: OD600, 18 h, hits give low values, screened at 18.75 µg/mL (by protocol)

Row | SMILES | survival
1 | COc1cc(C(=O)NCCc2sc(-c3ccc(C)cc3)nc2C)cc(OC)c1OC | 80%
2 | CC(=O)Nc1c(C)nn(-c2ccccc2)c1N1CCC(C(=O)NCc2ccc(Cl)cc2)CC1 | 72%
3 | Cc1cccc(C(=O)NNc2ncnc3c2cnn3-c2ccc(C)cc2C)c1 | 106%
4 | O=C(NC1CCCC1)C(c1ccccc1)N(CC1CCCO1)C(=O)Cn1nnc2ccccc21 (stereo not given) | 89%
5 | Cc1ccc(S(=O)(=O)Nc2cc3c(cc2Cl)n(C)c(=O)c(=O)n3C)cc1 | 83%
6 | COc1cc(C(=O)N2CCc3ccccc32)cc(OC)c1OC | 104%
7 | CCCC(CCC)C(=O)Nc1nnc2n1CCS2 | 82%
8 | O=c1c(-c2ccc(Cl)cc2)c(C(F)(F)F)oc2c(CN3CCCCC3)c(O)ccc12 | 134%
9 | COc1ccccc1NC(=O)c1cc(=O)c2ccc(C)c(C)c2o1 | 41% (active)
10 | O=C(NCc1ccccc1)c1cnc2sc(N3CCCC3)nn2c1=O | 77%
11 | Cc1ccc(-c2c(C)n3c4c(=O)n(C)c(=O)n(C)c4nc3n2CCCO)cc1 | 81%
12 | CCOc1ccc(CCNC(=O)C(CC)n2nc(C)c3c(C)n(-c4ccccc4)nc3c2=O)cc1 (stereo not given) | 69%
13 | CCC(O)(CCN1CCCCC1)c1ccccc1 (stereo not given) | 80%
14 | CCCOc1ccc(C(=O)Nc2ccc(-c3cc4ccccc4oc3=O)c(C)c2)cc1 | 71%
15 | N#Cc1cc(-c2ccc(Cl)cc2)no1 | 97%
16 | CCOC(=O)c1cnc2cc(Cl)c(OC)cc2c1Nc1ccc(Br)cc1C | 102%
17 | CCOc1ccc(C2CC(=O)c3c([nH]c(C(=O)OCCOc4ccccc4)c3C)C2)cc1 (stereo not given) | 72%
18 | COc1ccccc1-c1nc2cc(NC(=O)c3ccccc3Cl)ccc2o1 | 61%
19 | COc1ccc2c(c1)c1c(c(=O)n(CCc3ccccc3)c(=O)n1Cc1cccc(C)c1)n2C | 70%
20 | COc1ccccc1CNC(=O)C1CCN(c2nc3ccc(C)cc3[nH]2)CC1 | 100%
21 | CCc1ccc(CNC(=O)c2cc3c(=O)n(CC)c4ccccc4c3s2)cc1 | 51%
22 | CCOC(=O)C1CCCN(c2c(C(=O)c3ccc(OCC)cc3)cnc3ccccc23)C1 (stereo not given) | -3% (active)
23 | Cc1cc(NC(=O)c2ccccc2Cl)ccc1NC(=O)c1ccccc1 | 77%

Row | SMILES | survival
24 | CCc1cccc(C)c1NC(=O)Cn1cc2c(n1)CCCC2 | 99%
25 | CCc1ccc2ncc(C(=O)c3ccc(C)c(C)c3)c(N3CCC(C(N)=O)CC3)c2c1 | 86%
26 | Cc1ccc(C)c(NC(=O)C(C)n2c(=O)cc(C(F)(F)F)c3c(C)nn(C)c32)c1 (stereo not given) | 89%
27 | CCn1c(NCc2cccc(Cl)c2)nc2ccccc21 | 102%
28 | CCn1nc(C)c2c(-c3ccccc3)cc(=O)n(C(C)C(=O)NCCC(C)C)c21 (stereo not given) | 99%
29 | Cc1ccc(CNC(=O)CCCCn2c(=O)c3ccccc3n(Cc3ccc(Cl)cc3)c2=O)cc1 | 105%
30 | CCOc1cc(C2NC(=O)c3c(sc4c3CCN(C)C4)N2)ccc1OC(=O)c1ccc(F)cc1 (stereo not given) | 56%
31 | COc1ccc(Cl)cc1N/C=C(/C#N)c1nc2ccccc2n1C | 82%
32 | Cc1nc(C)c(CCNS(=O)(=O)c2ccc(C)c(C)c2)s1 | 97%
33 | CN(C)c1ccc(CNC(=O)CCCN2C(=O)CCn3nc(-c4cn(C)c5ccccc45)cc32)cc1 | 17% (active)
34 | Cc1ccc(-n2nc(C)c3c(C)c(CCC(=O)NCc4ccc(Cl)cc4)c(C)nc32)cc1 | 89%
35 | Cc1ccc(-c2onc(C)c2C)cc1S(=O)(=O)NC1CCCCC1 | 77%
36 | COc1ccc(NC(=O)CN(C)S(=O)(=O)c2cnc[nH]2)cc1 | 95%
37 | Cc1ccc(C)c(CSc2nc(-c3ccccc3F)nc3c2Cc2c(CO)cnc(C)c2O3)c1 | 108%
38 | COc1ccc(CCNC(=O)c2ccc3c(c2)CCN3S(=O)(=O)c2ccc(C)cc2)cc1 | 43% (active)
39 | COc1ccc(NC(=O)c2cn(-c3ccccc3)nc2-c2ccc(C)cc2)cc1 | 63%
40 | Cc1c[n+](CC(=O)c2ccccc2)c(C)cn1 | 101%
41 | CCc1ccc(NC(=O)C2CCCN(S(=O)(=O)c3c(C)noc3/C=C/N(C)C)C2)cc1 (stereo not given) | 42% (active)
42 | Cn1c(-c2ccc3c(c2)OCO3)cnc1NCc1cc(Cl)ccc1O | 70%
43 | CCOc1ccccc1CNS(=O)(=O)c1cnc(N)nc1 | 79%
44 | CCc1ccc(OCC(=O)NC(Cc2c[nH]c3ccccc23)C(=O)O)cc1 (stereo not given) | 40% (active)
45 | CCOc1ccc(CCNC(=O)c2c(C)oc3ncn(C)c(=O)c23)cc1 | 84%
46 | COC(=O)c1ccc(C2c3c(-c4ccccc4O)n[nH]c3C(=O)N2Cc2cccnc2)cc1 (stereo not given) | 72%

Row | SMILES | survival
47 | O=C(Oc1cccc(-n2cnnn2)c1)C1CCCCC1 | 94%
48 | O=C(O)CSc1nc2ccccc2c(=O)n1-c1ccccc1 | 78%
49 | CC(C)c1ccc(NS(=O)(=O)c2ccc3[nH]cc(C(=O)NC4CCCCC4)c(=O)c3c2)cc1 | 14% (active)
50 | Cc1ccc(S(=O)(=O)NC2(C(F)(F)F)C(=O)Nc3c2c(=O)[nH]c(=O)n3-c2ccccc2)cc1 (stereo not given) | 89%
51 | COc1ccc(-c2cc(C(=O)Oc3ccc(Cl)cc3)c3ccccc3n2)cc1 | 49% (active)
52 | Cc1ccc2oc(C(=O)Nc3ccc(S(=O)(=O)N4CCCC(C)C4)cc3)cc(=O)c2c1 (stereo not given) | 69%
53 | O=C(Cn1c(=O)oc2cc(S(=O)(=O)N3CCCCCC3)ccc21)NCc1ccccc1Cl | 78%
54 | O=C1CN(C(=O)Cc2ccc(F)cc2)C(c2ccccc2)c2cc(Br)ccc2N1 (stereo not given) | 58%
55 | Cc1c(-c2ccc(Br)cc2)c(=O)oc2ccc(OC(=O)N3CCOCC3)cc12 | 86%
56 | Cc1ccc(OCc2ccc(-c3nc(C#N)c(NCc4cccnc4)o3)o2)cc1 | 51%
57 | O=[N+]([O-])c1cc(-c2nc(-c3ccco3)no2)ccc1NCc1ccccc1 | 47% (active)
58 | COC(=O)c1ccc(-c2nc(-c3ccc(OC)c(OC)c3)no2)cc1 | 64%
59 | CCn1ccc2c(OCC(=O)Nc3ccccc3C)cccc2c1=O | 8% (active)
60 | CCOc1ccc(CCNC(=O)CCc2c(C)nc3c(-c4ccccc4)c(C)nn3c2C)cc1OCC | 70%
61 | Cc1cccc(Nc2nnc(-c3ccc(C)c(S(=O)(=O)N4CCCCC4)c3)c3ccccc23)c1 | 104%
62 | Cc1ccc(-c2nc(SCC(=O)Nc3cc(C)on3)c3c(=O)n(C)c(=O)n(C)c3n2)cc1 | 83%
63 | Cc1ccc(-c2nn(CC(=O)NCc3ccccc3)c3c2cnc2ccc(F)cc23)cc1C | 75%
64 | O=C(NCCc1ccc(Cl)cc1)C(=O)NCC(c1cccs1)S(=O)(=O)c1ccccc1 (stereo not given) | 77%
65 | CC1Cc2ccccc2N1S(=O)(=O)c1nnc(NC(=O)c2ccccc2Br)s1 (stereo not given) | 23% (active)
66 | Cc1ccc(N2CC(c3nc4ccccc4n3CCC3CCCCC3)CC2=O)cc1 (stereo not given) | 64%
67 | COc1cc2ccccc2cc1C(=O)Nc1ccc2oc(-c3ccccc3)nc2c1 | 8% (active)
68 | CCc1sc(Nc2cccc(C)c2)nc1-c1cc2cccc(OC)c2oc1=O | 94%
69 | Oc1c(C(Nc2ccccn2)c2ccccc2F)ccc2cccnc12 (stereo not given) | 102%

Row | SMILES | survival
70 | COc1cccc2cc(C(=O)Nc3ccc(N4CCNCC4)cc3)c(=O)oc12 | 99%
71 | CC(=O)c1ccc(NC(=O)CSc2ccc3nnc(CCNS(=O)(=O)c4ccc(C)cc4)n3n2)cc1 | 67%
72 | COC(=O)c1c(-c2cccs2)csc1NC(=O)c1ccc(C(C)C)cc1 | 73%
73 | CCCCCOC(=O)CSc1ncnc2sc3c(c12)CCC(C)C3 (stereo not given) | -4% (active)
74 | Cc1ccc(C)c(OCc2nc3ccccc3n2C)c1 | 59%
75 | CCC(Sc1nnc(-c2ccc(OC)cc2)c(-c2ccc(OC)cc2)n1)C(=O)Nc1cccc(OC)c1 (stereo not given) | 94%
76 | O=S(=O)(N1CCCCC1)N1CCN(c2ccc(F)cc2)CC1 | 65% (active)
77 | COc1cc(CN2CCc3nc(N4CCN(c5ccccc5F)CC4)ncc3C2)ccc1OC(C)C | 118%
78 | COc1ccccc1NC(=O)C1=C(C)NC(=S)NC1C (stereo not given) | 86%
79 | Cc1nc2nc(SCC(=O)NCCc3ccc(Cl)cc3)nn2c(C)c1Cc1ccccc1 | 46% (active)
80 | CN(CC(=O)NCc1ccccc1Cl)S(=O)(=O)c1ccc2c(c1)c(=O)n(C)c(=O)n2C | 130%
81 | COc1ccc(-c2cc(-c3ccccc3)nc(SCC(=O)Nc3ccccc3F)c2C#N)cc1 | 140%
82 | CCCCN(CC)C(=O)Cn1c(=O)n(-c2ccc(OCC)cc2)c(=O)c2c3c(sc21)CCC3 | 78%
83 | CC(NC(=O)c1ccc2c(c1)CCN2S(=O)(=O)c1ccccc1)c1ccccc1 (stereo not given) | 37% (active)
84 | COc1ccc(S(=O)(=O)NCCS(=O)(=O)N2CCN(c3ccccc3)CC2)cc1C | 102%
85 | O=C(NCCn1cc(SCc2cccc(F)c2)c2ccccc21)c1cccc(C(F)(F)F)c1 | 35% (active)
86 | O=C(NCCn1cc(SCc2ccccc2)c2ccccc21)c1cccs1 | 54% (active)
87 | Cc1ccsc1CN(C(=O)COc1ccc(Cl)cc1)C1CCS(=O)(=O)C1 (stereo not given) | 86%
88 | CSc1ccc(NC(=O)N2C3CCC2CC(O)(c2cccnc2)C3)cc1 (stereo not given) | 79%
89 | Cc1oc2ncn(C)c(=O)c2c1C(=O)Nc1ccc(F)cc1 | 72%
90 | COC(=O)c1ccccc1NC(=O)CCc1c(C)nc2cc(-c3ccc(Cl)cc3)nn2c1C | 41% (active)
